Results reported in PubChem BioAssay AID1159580 (chemical genetic matrix, 2015).
In all, about 5,500 compounds went through this assay and about 2,000 (36%) were called active. Inconclusive results (about 18%) are left out. Rule as the data show it: active = normalized growth mostly below about 0.91 (no sharp cut-off); inconclusive = no clear call, values can overlap the other calls; inactive = mostly above about 0.92. Some of the results follow.

Experiment: chemical genetic growth profiling, strain panel (AID 1159580);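 also: tested at 20 µM; growth read once vehicle control cultures reached saturation at 30 °C; 1 = growth at the plate median or of vehicle wells; lower values mean less growth of the strain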
Settings: S. cerevisiae deletion strains, growth OD
[1] = locus YAR019C, strain CDC15, active compounds read low
[2] = locus YBL105C, strain PKC1, active compounds read low
[3] = locus YBR135W, strain CKS1, active compounds read low
[4] = locus YBR136W, strain MEC1, active compounds read low
[5] = locus YBR160W, strain CDC28, active compounds read low
[6] = locus YDL017W, strain CDC7, active compounds read low
[7] = locus YDL028C, strain MPS1, active compounds read low
[8] = locus YDL101C, strain DUN1, active compounds read low
[9] = locus YDL108W, strain KIN28, active compounds read low
[10] = locus YDL132W, strain cdc53, active compounds read low
[11] = locus YDL214C, strain PRR2, active compounds read low
[12] = locus YDR052C, strain DBF4, active compounds read low
[13] = locus YDR054C, strain cdc34, active compounds read low
[14] = locus YDR226W, strain ADK1, active compounds read low
[15] = locus YDR477W, strain SNF1, active compounds read low
[16] = locus YER123W, strain YCK3, active compounds read low
[17] = locus YER133W, strain GLC7, active compounds read low
[18] = locus YFL009W, strain cdc4, active compounds read low
[19] = locus YFL029C, strain CAK1, active compounds read low
[20] = locus YFR003C, strain YPI1, active compounds read low
[21] = locus YFR019W, strain FAB1, active compounds read low
[22] = locus YFR028C, strain CDC14, active compounds read low
[23] = locus YGR040W, strain KSS1, active compounds read low
[24] = locus YGR052W, strain FMP48, active compounds read low
[25] = locus YGR092W, strain DBF2, active compounds read low
[26] = locus YHR030C, strain SLT2, active compounds read low
[27] = locus YHR079C, strain IRE1, active compounds read low
[28] = locus YHR082C, strain KSP1, active compounds read low
[29] = locus YHR205W, strain SCH9, active compounds read low
[30] = locus YIL147C, strain SLN1, active compounds read low
[31] = locus YJL095W, strain BCK1, active compounds read low
[32] = locus YJL128C, strain PBS2, active compounds read low
[33] = locus YJL157C, strain FAR1, active compounds read low
[34] = locus YJR016C, strain ILV3, active compounds read low
[35] = locus YJR066W, strain TOR1 (second series), active compounds read low
[36] = locus YJR066W, strain TOR1, active compounds read low
[37] = locus YKL048C, strain ELM1, active compounds read low
[38] = locus YKL067W, strain YNK1, active compounds read low
[39] = locus YKL101W, strain HSL1, active compounds read low
[40] = locus YKL193C, strain SDS22, active compounds read low
[41] = locus YKL203C, strain TOR2, active compounds read low
[42] = locus YLR113W, strain HOG1, active compounds read low
[43] = locus YLR133W, strain CKI1, active compounds read low
[44] = locus YLR403W, strain SFP1, active compounds read low
[45] = locus YML070W, strain DAK1, active compounds read low
[46] = locus YMR001C, strain CDC5, active compounds read low
[47] = locus YMR205C, strain PFK2 (second series), active compounds read low
[48] = locus YMR277W, strain FCP1, active compounds read low
[49] = locus YNL006W, strain LST8, active compounds read low
[50] = locus YNL020C, strain ARK1, active compounds read low
[51] = locus YNL161W, strain CBK1, active compounds read low
[52] = locus YNL183C, strain NPR1, active compounds read low
[53] = locus YNL207W, strain RIO2, active compounds read low
[54] = locus YNL222W, strain SSU72, active compounds read low
[55] = locus YNL307C, strain MCK1 (second series), active compounds read low
[56] = locus YOL078W, strain AVO1, active compounds read low
[57] = locus YOL136C, strain PFK27, active compounds read low
[58] = locus YOR061W, strain CKA2, active compounds read low
[59] = locus YOR119C, strain RIO1, active compounds read low
[60] = locus YOR231W, strain MKK1, active compounds read low
[61] = locus YOR329C, strain SCD5, active compounds read low
[62] = locus YPL031C, strain PHO85, active compounds read low
[63] = locus YPL153C, strain RAD53, active compounds read low
[64] = locus YPL204W, strain HRR25, active compounds read low
[65] = locus YPL209C, strain IPL1, active compounds read low
[66] = locus YPL256C, strain CLN2, active compounds read low
[67] = locus YPR025C, strain CCL1, active compounds read low
[68] = locus YPR106W, strain ISR1, active compounds read low
[69] = locus YPR111W, strain DBF20, active compounds read low
[70] = strain NNK1, active compounds read low
[71] = strain TSCII, active compounds read low

Measured: normalized growth

O=C(NCc1ccc(F)c(Cl)c1)Nc1csc([N+](=O)[O-])c1
inactive: [1] 0.984 | [2] 0.979 | [3] 0.987 | [4] 0.965 | [5] 0.981 | [6] 0.981 | [7] 0.98 | [8] 0.984 | [9] 0.975 | [10] 0.989 | [11] 0.975 | [12] 0.985 | [13] 0.989 | [14] 0.986 | [15] 0.977 | [16] 0.917 | [17] 0.965 | [18] 0.989 | [19] 0.967 | [20] 0.984 | [21] 0.951 | [22] 0.977 | [23] 0.976 | [24] 1.02 | [25] 0.96 | [26] 0.906 | [27] 0.958 | [28] 0.99 | [29] 0.932 | [30] 0.983 | [31] 0.963 | [32] 0.957 | [33] 0.987 | [34] 0.99 | [35] 0.952 | [36] 0.987 | [37] 0.98 | [38] 0.973 | [39] 0.947 | [40] 0.987 | [41] 1.03 | [42] 0.922 | [43] 0.962 | [44] 0.948 | [45] 0.938 | [46] 0.99 | [47] 0.962 | [48] 0.991 | [49] 0.993 | [50] 0.972 | [51] 0.983 | [52] 0.957 | [53] 0.981 | [54] 0.988 | [55] 0.973 | [56] 0.983 | [57] 0.942 | [58] 0.966 | [59] 1.01 | [60] 0.939 | [61] 0.981 | [62] 0.983 | [63] 0.969 | [64] 0.981 | [65] 0.981 | [66] 0.916 | [67] 0.989 | [68] 0.978 | [69] 0.977 | [70] 0.99 | [71] 0.981

O=C(Nc1ccc(Cl)cc1)c1csc([N+](=O)[O-])c1
active: [26] 0.583 | [42] 0.596 | [66] 0.712
inactive: [1] 0.92 | [2] 0.93 | [3] 0.931 | [4] 0.927 | [5] 0.933 | [6] 0.938 | [7] 0.922 | [8] 0.943 | [9] 0.929 | [10] 0.908 | [11] 0.874 | [12] 0.936 | [13] 0.901 | [14] 0.923 | [15] 0.803 | [16] 0.795 | [17] 0.764 | [18] 0.913 | [19] 0.919 | [20] 0.924 | [21] 0.918 | [22] 0.915 | [23] 0.797 | [24] 0.826 | [25] 0.545 | [27] 0.764 | [28] 0.891 | [29] 0.786 | [30] 0.923 | [31] 0.697 | [32] 0.935 | [33] 0.827 | [34] 0.926 | [35] 0.752 | [36] 0.759 | [37] 0.874 | [38] 0.894 | [39] 0.894 | [40] 0.92 | [41] 0.857 | [43] 0.873 | [44] 0.79 | [45] 0.832 | [46] 0.92 | [47] 0.862 | [48] 0.914 | [49] 0.921 | [50] 0.863 | [51] 0.933 | [52] 0.829 | [53] 0.908 | [54] 0.919 | [55] 0.818 | [56] 0.923 | [57] 0.861 | [58] 0.882 | [59] 0.86 | [60] 0.825 | [61] 0.924 | [62] 0.773 | [63] 0.795 | [64] 0.757 | [65] 0.926 | [67] 0.929 | [68] 0.94 | [69] 0.925 | [70] 0.944 | [71] 0.928
